# PubChem BioAssay (NCI)
# Several values for one entry are separate records, joined by “and”; a condition that tells them apart may be missing. Equal entries are not always repeated. About 83,000 compounds went through this panel and 20% of them were active in at least one assay; those are over-represented in the sample as a whole.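 In brief: 96-well plates, 48 h treatment, single concentration, percent growth endpoint.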 Values without a mark were called inactive. Activity calls are given as the source filed them. Rule for the calls: active = growth percent below 10; inactive = the rest.
# Tested on: HL-60(TB) leukemia
# Experiment: NCI-60 one-dose screen, 48 h (100 = growth as untreated, 0 = no growth, -100 = all killed)
# Conditions: 10 µM unless noted
row,SMILES,growth
1,O=c1[nH]c(=O)n(C2OC(CO)C(O)C2O)cc1I (centres undefined),77.5% and 86.6%
2,O=C1/C(=C/c2ccc(O)cc2)Cc2ccc(Cl)cc21,60.1%
3,COc1cc2c(c(OC)c1OC)CCC(c1cccc(C(=O)Nc3cccc(Cl)c3)c1)O2 (centres undefined),82.7%
4,CN(C)c1ccc(-c2cc(-c3ccc(Nc4nc(Nc5ccc(Cl)cc5)nc(Nc5ccc(Cl)cc5)n4)cc3)no2)cc1,3.2% (active)
5,C#Cc1cccc(NC(=O)c2ccc(NC(=O)CCl)cc2)c1,11.7% [8.25 µM]
6,N=c1ccc2nc3c(cc(N)c4ccccc43)oc-2c1,-48.4% (active)
7,CC(=O)[C@@H]1CC[C@]2(C(N)=O)CC[C@]3(C)[C@H](CC[C@@H]4[C@@]5(C)CCC(=O)C(C)(C)[C@@H]5CC[C@]43C)[C@@H]12,89.7%
8,Cc1nn(-c2ccccc2)c(Oc2ccc(Cl)cc2)c1/C=N\N=c1/sc2ccccc2n1C,78%
9,BrC/C=C/C[P+](c1ccccc1)(c1ccccc1)c1ccccc1,9.15% (active)
10,COc1cc(-c2nccc3cc4c(cc23)OCO4)cc(OC)c1OC,5.43% (active) and 9.65% (active)
11,COc1cccc2c1C=C1CCCCC3=Cc4c(OC)cccc4OC13O2,19.1%
12,O=C1NCc2ccc3c(-c4cccc(Cl)c4)c[nH]c3c21,-4.05% (active)
13,O=C1N=NC2=C1c1c3ccccc3c(O)n1CC2,105%
14,Cc1ccc(N2CCN(C(=S)c3cccs3)CC2)cc1,93.3%
